# Only some compounds are listed: those with a hit (about 14% of all), similar ones and a draw of the others.
# Pf growth 48h: P. falciparum growth inhibition at 48 hours (one generation); P. falciparum luciferase growth in erythrocytes, 48 h; Potency, µM (series often up to 28.7 µM), without a hit: at the highest dose activity change, negative = inhibition, hits mostly inhibitors; 5.9% of 310,000 active; AID 504832; also: potency is read from the fitted curve at half-maximal effect
#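 Compounds are pin-transferred into medium, infected erythrocytes (2% hematocrit, 0.1% parasitemia final) are added, and plates sit one parasite generation at 37 C in 5% CO2. Detection reagent is then added and luminescence measured.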
# Sm TGR inh: inhibitors of Schistosoma mansoni thioredoxin glutathione reductase | Q962Y6 | purified TGR, DTNB reduction, TNB absorbance 405 nm | Potency, µM (highest dose often 114 µM), for inactives: at the top dose activity change, negative = inhibition, hits mostly inhibitors | 3% of 360,000 active | AID 485364; also: potency is read from the fitted curve at half-maximal effect; nearly all actives have a fitted effect of over 60% in size
#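 TGR 20 nM + NADPH 100 uM (dispensed conc.), cpd preinc 15 min RT; start with NADPH (500 uM addition) then DTNB (15 mM addition). Kinetic TNB absorbance, 405 nm filter. Four-parameter Hill fit across titration.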
# HCMV antiviral: blocks human cytomegalovirus replication. activity change, negative = inhibition, % at 57.5 µM. HFF cells, HCMV-luciferase reporter, 72 h; hits give low values. 4.5% of 410,000 active; in the data active = activity change below about -60%; inconclusive = no clear call, values can overlap the other calls; inactive = above about -39%
#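 Human foreskin fibroblasts infected with luciferase-reporter HCMV at MOI 1 PFU/cell, compounds at two doses. Luciferase measured 72 h post infection; normalized to buffer-only basal and Salinomycin (10uM) controls.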
# Pf growth 96h: P. falciparum growth inhibition at 96 hour, primary screen for plastid delayed-death inhibitors. P. falciparum luciferase reporter growth, 96 h. Potency, µM (top dose mostly 28.7 µM), without a hit: top-dose activity change, negative = inhibition, hits mostly inhibitors. 6.9% of 320,000 active. AID 504834; also: potency is read from the fitted curve at half-maximal effect
#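 P. falciparum expressing integrated firefly luciferase grown in erythrocytes (2% hematocrit, 0.05% parasitemia final) with compounds for 96 hours at 37 C, 5% CO2. Growth inhibition read as loss of luminescence after adding luciferase detection reagent.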
# FBPA Giardia inh: Giardia lamblia aldolase inhibition | 0.71% of 290,000 active | A8B2U2 | Potency, µM (highest dose often 59.6 µM), without a hit: at the highest dose activity, negative = inhibition, most hits filed as inhibitors | AID 2451 | purified Giardia FBPA; also: potency is read from the fitted curve at half-maximal effect; nearly all actives have a fitted effect of over 55% in size
# Target sequence (A8B2U2 whole entry, looked up): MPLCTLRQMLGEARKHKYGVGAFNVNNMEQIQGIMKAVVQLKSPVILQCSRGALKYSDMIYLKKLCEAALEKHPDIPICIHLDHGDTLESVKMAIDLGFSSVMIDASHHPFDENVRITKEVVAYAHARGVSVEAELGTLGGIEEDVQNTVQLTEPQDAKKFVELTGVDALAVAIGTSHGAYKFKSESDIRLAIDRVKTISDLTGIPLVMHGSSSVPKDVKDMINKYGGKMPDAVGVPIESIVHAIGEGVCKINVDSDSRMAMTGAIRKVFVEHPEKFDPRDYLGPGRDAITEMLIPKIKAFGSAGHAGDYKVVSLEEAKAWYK
#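 Giardia FBPA (40 nM reagent) was preincubated 10 min at RT with compound (up to 57.5 uM final), then substrate plus GAPDH/TPI/NAD/arsenate coupling system with diaphorase/resazurin was added; resorufin fluorescence (525/598 nm) was read after 20 min.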
# Active calls of the source: *; ? = inconclusive; . = no result given; [ ] = remark or other dose. Unless noted, calls follow the shape of the dose curve; as a rule, active = well fitted curve in the direction sought with a large enough effect; inconclusive = small, poorly fitted or top-dose-only effect, or another doubt; inactive = no such curve, though single readings can be large; an effect the other way counts as inactive or inconclusive. % is scaled to controls: 0 for no effect and ±100 for the full control effect.
SMILES,Pf growth 48h,Sm TGR inh,HCMV antiviral,Pf growth 96h,FBPA Giardia inh
O=C(O)C(CO)(c1ccccc1)c1ccccc1,37.7%,0.0%,63.8,-2.4%,-4.7%
COc1ccc(C(CNC(=O)c2cccc(NS(=O)(=O)c3ccc(C)c(F)c3)c2)N(C)C)cc1 (centres undefined),?,-21.3%,-0.1,11.7µM*,.
COc1ccc2c(c1)OC(=O)CC2c1ccccc1C (centres undefined),.,.,.,.,-2.2%[89.2 µM]
CN1C(=O)CC(N2CCN(CCN=CC3=C(O)CC(C)(C)CC3=O)CC2)C1=O (centres undefined),-10.8%,0.0%,-28.1,11.7µM*,4.2%
CC(C)N(C(=O)c1nn(C)c2c1CSc1ccccc1-2)C1CCCCC1,-23.5%,0.9%,-32.9,2.08µM*,.
CC1CN(C(=O)c2ccc(-c3cccc(C(F)(F)F)c3)o2)CC(C)O1 (centres undefined),13.1µM*,-19.5%,?,?,.
CC(=O)Oc1ccc(-c2csc(Nc3cccnc3)n2)cc1,35.7%,8.3%,-102.4*,?,7.1%
COc1ccc(Br)cc1CN(C)C(=O)C1=CC=CN2CCS(=O)(=O)N=C12,.,.,-9.5,.,.
Cc1ccc(S(=O)(=O)N(C)CC(=O)N/N=C/c2ccc(C)o2)cc1,-23.1%,?,-37.2,1.6%,-4.9%
COc1ccc(C(=O)C[n+]2ccc3c(c2)nnn3-c2ccccc2)cc1,?,3.1%,-26.5,272.0%,-6.3%
Cc1ccc(C(=O)OCC(=O)NCCc2ccccc2)cc1S(=O)(=O)N1CCOCC1,9.6%,0.6%,11.6,-7.0%,.
CC(C)c1ccc(NC(=O)CN2C(=O)NC(C)(C3CC3)C2=O)cc1 (centres undefined),55.6%,0.2%,28.7,-0.3%,.
Cc1ccc2cc3cc(C(=O)NCc4ccc5c(c4)OCO5)oc3nc2c1,0.1%,-2.0%,20.4,3.7µM*,0.4%
O=S(=O)(c1ccccc1)c1nc(-c2ccco2)oc1NCc1cccnc1,?,25.1µM*,?,-0.8%,3.4%
Cc1ccccc1Nc1nc(N)c(C(=O)c2ccccc2Cl)s1,.,-13.1%,-68.9*,.,.
CCOC(=O)c1ccc(N2C(=O)C3CCOc4ccccc4C32)cc1 (centres undefined),?,-6.9%,-78.7*,?,.
COc1ccc(-c2sc3ccc(OC)cc3c2C#Cc2cncn2C)cc1,.,.,20.2,.,.
COc1ccc2nccc(/C=C/c3ccnc4ccc(OC)cc34)c2c1,3.29µM*,-3.2%,-21.2,3.7µM*,?
O=C(c1ccccc1)N1N=C(c2ccccc2)CC1c1ccccc1[N+](=O)[O-] (centres undefined),?,4.2%,35.3,1.65µM*,-1.7%
COc1ccc(S(=O)(=O)NC(=O)C2(C)CCN2C(=O)Cc2cc(C)cc(C)c2)cc1OC (centres undefined),.,.,-0.9,.,.
CN(C)c1cccc(Nc2cc3[nH]c(-c4cccc(F)c4)cc3cn2)c1,.,.,-26.5,.,.
Cc1cccc(NC(=O)c2ccc(S(=O)(=O)N3CCCCC3)cc2)c1,-11.1%,-20.0%,-13.6,?,.
Cc1ccccc1NC(=O)c1ccc(N(Cc2ccccc2)S(C)(=O)=O)cc1,.,-1.3%,?,.,.
FC(F)Sc1ccc(NC(=S)NC(c2ccccc2)c2ccccc2)cc1,-46.4%,8.3%,-97.6*,?,-11.7%
COCC1CCCN(Cc2cn(-c3ccccc3)nc2-c2ccc3c(c2)OCO3)C1 (centres undefined),9.28µM*,17.0%,-19.7,?,2.3%
SMILES,Pf growth 48h,Sm TGR inh,HCMV antiviral,Pf growth 96h,FBPA Giardia inh
CC(=O)c1ccc(NC(=O)c2sc3nc4c(cc3c2N)N2CCC4CC2)cc1,.,-1.5%,-2.5,.,.
OCC1(Cc2ccc(Cl)cc2)CCN(CCCc2ccccc2)CC1,?,-4.6%[57.1 µM],-8.8,3.0%,0.7%
Cc1cc(C)cc(-n2c(N)c(C(=O)Nc3c(C)n(C)n(-c4ccccc4)c3=O)c3nc4ccccc4nc32)c1,11.8%,-8.6%,19.4,2.94µM*,-18.2%
Cc1ccc(/C=C/C(=O)OCC(=O)NCc2cccs2)o1,.,.,-13.6,.,.
C=CCN1C(c2cccc(C(F)(F)F)c2)=CS/C1=C(/C#N)c1nnc(N2CCOCC2)n1-c1ccccc1,10.4µM*,-21.3%,?,11.7µM*,-16.9%
COc1ccc(C(C(=O)NCCC(C)C)N(CCN2CCOCC2)C(=O)Cn2nnc3ccccc32)c(OC)c1 (centres undefined),?,13.9%,-14.9,5.22µM*,3.8%
CCOc1ccc(Nc2cc(=O)oc3ccccc23)cc1,1.31µM*,9.5%,?,1.65µM*,.
CCOC(=O)c1ccccc1NC(=O)COC(=O)C1CCCC1,31.3%,-8.0%,-10.8,29.5%,.
C[C@@H]1O[C@H](CCc2cccc(Cl)c2)CC2=C1C(=O)OC(C)(C)O2,.,.,9.3,.,.
Nc1nnc(SCC(=O)NC2CCCCC2)n1-c1ccccc1,13.9%,11.5%,91.6,8.28µM*,-4.2%
CCC(C)C(=O)OC1CCC=C2C=CC(C)C(CCC3CC(O)CC(=O)O3)C21 (centres undefined),.,.,-97.1*,.,.
O=C(CN1C(=O)S/C(=C\c2ccccn2)C1=O)Nc1ccccc1,-8.4%,-32.2%,-20.7,?,.
COc1ccc(C(C)=O)cc1CN1C(=O)C(C)ON=C1c1ccccn1 (centres undefined),.,.,41.8,.,.
O=C(CSc1ncnc2sc3c(c12)CCCCC3)NCc1ccco1,-1.1%,31.6µM*,-8.8,.,12.3%
O=C(CN1CCCCCCC1)Nc1cccc(Cl)c1Cl,53.4%,7.9%,-65.4*,-26.7%,1.6%
CSc1nc2sc3c(c2c(=O)[nH]1)CC(C)(C)OC3,?,-23.4%,-12.3,-20.1%,-12.0%
COc1ccc2[nH]c3c(c2c1)CCN1C(=O)C(CC(=O)NCCC2=CCCCC2)C[C@H](C(=O)N2CCOCC2)[C@@]31C (some centres undefined),.,.,-2.3,.,.
COc1ccc(-c2nc3cnc(N4CCN(C)CC4)nc3n(C)c2=O)cc1,.,.,.,.,-4.7%
Cn1cnc(S(=O)(=O)Nc2ccccc2C(=O)NCC2CC2)c1,4.65µM*,-2.2%,4.7,38.7%,-1.2%
COc1ccc(C(=O)NCC(c2ccc(F)cc2)N2CCOCC2)cc1S(=O)(=O)N1CCCC1 (centres undefined),?,13.1%,44.4,10.4µM*,1.4%
CC[C@H](C)[C@@H](C(=O)N1CCCC1c1nccs1)N(C)C(=O)[C@H](CC(C)C)N(C)C(=O)[C@H](Cc1ccc(OC)cc1)N(C)C(=O)/C=C(\C)OC (some centres undefined),.,.,11.3,.,.
COc1cc(C=C2C(=O)NC(=O)NC2=O)ccc1OS(=O)(=O)c1ccccc1[N+](=O)[O-],32.0%,2.82µM*,-21.5,?,-26.2%
NCCC[C@@H](CC(=O)N[C@@H]1CCNC[C@H]1C(=O)N[C@H](CC(=O)N[C@@H](CCC(=O)O)CC(=O)O)Cc1ccccc1)NC(=O)C[C@H](Cc1ccccc1)NC(=O)[C@@H]1CNCC[C@H]1N,.,.,.,.,-27.9%
